An excerpt weighted towards active compounds, which were near 7.5% of everything screened.
NPC1 prom act: activators of NPC1 promoter; Huh7 NPC1 promoter luciferase reporter, 24 h; Potency, µM (titrated, usually from 9.22 µM), inactives show at the top dose activation, usual class: activators; 2.4% of 320,000 active; AID 485313; further: % of control where 0% means no effect; nearly all actives have a fitted effect of over 60% in size
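Stable NPC1-promoter luciferase Huh7 line; cpd (DMSO) 24 h, 37 °C, 5% CO2; Amplite luciferase reagent 10 min RT; luminescence readout. qHTS format.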
ELG1 genotoxic: genotoxicity induction in ELG1-luciferase HEK293T cells | HEK293T ELG1-luciferase reporter, luminescence, 16 h | Potency, µM (titrated, usually from 46 µM), for inactives: top-dose activity change, positive = activation, hits mostly activators | 1.3% of 330,000 active | AID 504466; further: % of control where 0% means no effect; nearly all actives have a fitted effect of over 60% in size
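DMSO vehicle served as control against compound-treated ELG1-luciferase HEK293T cells; exposure lasted 16 hr at 37 °C and 5% CO2, followed by ONE-Glo luminescence detection after 30 min.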
SMN2 splice up: increases expression of the SMN2 splice variant; HEK293 SMN2-luciferase splicing reporter, luminescence, 30-36 h; 2.8% of 210,000 active; Potency, µM (highest dose often 46.1 µM), for inactives: at the highest dose activity change, positive = activation, most hits filed as activators; AID 1458; further: % of control where 0% means no effect; nearly all actives have a fitted effect of over 55% in size
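qHTS luciferase splicing reporter: luminescence rises when SMN2 exon 7 is included in transfected HEK293 cells. Compound exposure lasted 30-36 h at 37C, with 4.5 mM final sodium butyrate as control, followed by a ONE-Glo read.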
Rab9 promoter act: Rab9 promoter activation | Huh7 Rab9 promoter-luciferase reporter, luminescence, 24 h | 2.8% of 320,000 active | Potency, µM (top dose mostly 9.22 µM), without a hit: top-dose activation, negative = inhibition, actives largely listed as activators; further: % of control where 0% means no effect; nearly all actives have a fitted effect of over 60% in size
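Stable Rab9-luc Huh7, 1500 cells/well, 2 h settle; cmpd in DMSO, 24 h, 37 °C/5% CO2; luciferase reagent 10 min RT; luminescence.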
FLuc counter: inhibits or activates purified firefly luciferase, miR-21 counter-screen; Potency, µM (top dose mostly 57.5 µM), inactives show at the top dose activity change, negative = inhibition, hits mostly inhibitors; purified FLuc, Km substrates, luminescence inhibition; P08659; 6.9% of 360,000 active;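 further: plate controls were vehicle for no effect and reference inhibitor for full effect; nearly all actives have a fitted effect of over 55% in size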
Target sequence (P08659 whole entry, looked up): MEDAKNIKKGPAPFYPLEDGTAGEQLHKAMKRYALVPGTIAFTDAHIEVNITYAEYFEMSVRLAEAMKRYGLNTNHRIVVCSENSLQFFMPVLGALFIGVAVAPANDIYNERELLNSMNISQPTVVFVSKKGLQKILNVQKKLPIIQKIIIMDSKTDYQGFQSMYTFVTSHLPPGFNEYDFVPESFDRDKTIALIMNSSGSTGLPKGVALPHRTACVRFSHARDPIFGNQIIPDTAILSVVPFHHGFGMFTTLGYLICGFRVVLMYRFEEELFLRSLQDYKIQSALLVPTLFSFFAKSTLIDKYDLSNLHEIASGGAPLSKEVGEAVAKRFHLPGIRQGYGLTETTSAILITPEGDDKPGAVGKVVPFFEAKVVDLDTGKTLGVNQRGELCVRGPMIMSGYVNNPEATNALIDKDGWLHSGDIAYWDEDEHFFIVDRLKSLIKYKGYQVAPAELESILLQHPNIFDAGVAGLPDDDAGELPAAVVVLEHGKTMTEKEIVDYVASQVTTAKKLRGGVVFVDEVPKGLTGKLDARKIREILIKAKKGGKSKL
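Biochemical qHTS of compounds, final roughly 60 µM downward over six points, against 10 nM purified firefly luciferase using Km concentrations of substrates (10 uM D-luciferin, 10 uM ATP) in Tris acetate pH 7.5 buffer; luminescence output.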
Luc counter: counter-screen: inhibitors of Kinase-Glo firefly luciferase; 0.28% of 200,000 active; Kinase-Glo luciferase, ATP luminescence, 8 min; Potency, µM (titrated, usually from 38.3 µM), for the others: top-dose activity change, negative = inhibition, actives largely listed as inhibitors; AID 1379; Q27757; further: on the % scale 0 is the no-effect control and ±100 the full control effect; nearly all actives have a fitted effect of over 60% in size
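Inhibition of Kinase-Glo luciferase light generation was assessed at 10 uM ATP in pH 7.2 imidazole buffer, with luminescence measured after eight minutes at ambient temperature.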
An asterisk follows results filed as active; [ ] = dose if it differs, or a comment. The call rests on the fitted dose curve; in most records, active means well fitted curve in the direction sought with a large enough effect; inconclusive means small, poorly fitted or top-dose-only effect, or another doubt; inactive means no such curve, though single readings can be large; an effect the other way counts as inactive or inconclusive. Potency means the concentration at half of the fitted maximal effect.

What do the screens show for `Cc1ccc(C)c(N(CC(=O)NCCc2ccccc2)C(=O)CCC(=O)Nc2ccccn2)c1`?
NPC1 prom act: -3%; ELG1 genotoxic: -1%; Rab9 promoter act: -2%; FLuc counter: 1%

Results for Cc1cccc(C)c1OCc1cc(C(=O)N2CCC(c3ccncc3)CC2)no1 ?
NPC1 prom act: 6%; ELG1 genotoxic: 10%; Rab9 promoter act: 1%; FLuc counter: 13µM*

What do the screens show for `Cc1ccc(C2=NN(S(C)(=O)=O)C(c3ccc4nccnc4c3)C2)cc1` (configuration not stated)?
NPC1 prom act: inconclusive; ELG1 genotoxic: inconclusive; SMN2 splice up: 13µM*; Rab9 promoter act: inconclusive; FLuc counter: inconclusive; Luc counter: 3%

Results for O=C(COC(=O)/C=C/c1ccccc1)NCCC1=CCCCC1 ?
NPC1 prom act: -2%; ELG1 genotoxic: 5%; SMN2 splice up: -7%; Rab9 promoter act: 0%; FLuc counter: 5%; Luc counter: -1%

How did O=C(NN/C(=N/S(=O)(=O)c1ccc(Cl)cc1)c1ccccc1)c1cccc(Cl)c1 do in these assays?
NPC1 prom act: 4µM*; ELG1 genotoxic: 16µM*; Rab9 promoter act: inconclusive; FLuc counter: 6µM*

How did COc1ccc(CCC(=O)Nc2nc3ccccc3[nH]2)cc1OC do in these assays?
NPC1 prom act: 8%; ELG1 genotoxic: 11%; SMN2 splice up: 9%; Rab9 promoter act: 12%; FLuc counter: 1%; Luc counter: -1%

What do the screens show for `CCc1ccc(C(=O)/C=C/Nc2ccc(S(=O)(=O)Nc3onc(C)c3C)cc2)cc1`?
NPC1 prom act: 20%; ELG1 genotoxic: 13%; SMN2 splice up: 7%; Rab9 promoter act: inconclusive; FLuc counter: 11µM*; Luc counter: 0%

What do the screens show for `O=C(COc1ccc(Br)cc1)NCc1cn2ccccc2n1`?
NPC1 prom act: -4%; ELG1 genotoxic: -1%; Rab9 promoter act: 2%; FLuc counter: -1%

What do the screens show for `O=C(/C=C/Nc1cccc(C(F)(F)F)c1)c1ccc(Oc2ncccn2)cc1`?
NPC1 prom act: inconclusive; ELG1 genotoxic: 0%; SMN2 splice up: -10%; Rab9 promoter act: inconclusive; FLuc counter: 12µM*; Luc counter: -4%

How did CSc1nn(Cc2ccc(Cl)cc2)c(N(C(C)=O)C(C)=O)c1S(=O)(=O)c1ccccc1 do in these assays?
SMN2 splice up: 2%; FLuc counter: 2%

Results for Nc1ncnc2c1c(-c1ccc(Oc3ccccc3)cc1)cn2C1CCCC1 ?
NPC1 prom act: -35%[46.1 µM]; ELG1 genotoxic: inconclusive; SMN2 splice up: -36%; Rab9 promoter act: -37%[46.1 µM]; FLuc counter: -3%; Luc counter: -2%

Results for FC(F)Oc1ccccc1/C=N/Nc1nc2ccccc2o1 ?
NPC1 prom act: inconclusive; ELG1 genotoxic: 19%; Rab9 promoter act: 4µM*; FLuc counter: inconclusive

How did CCOc1c(O)ccc(/C=C2\SC(=S)NC2=O)c1[N+](=O)[O-] do in these assays?
NPC1 prom act: -1%; ELG1 genotoxic: 0%; SMN2 splice up: -9%; Rab9 promoter act: -7%; FLuc counter: 13µM*; Luc counter: 0%

What do the screens show for `CNC1=C(Br)C(=O)c2ccncc2C1=O`?
SMN2 splice up: -83%; Luc counter: -9%

What do the screens show for `COc1ccc(OC)c(CN2CCN(C(=O)c3cccc(S(=O)(=O)Nc4ccc(C)cc4)c3)CC2)c1`?
NPC1 prom act: -3%; ELG1 genotoxic: -2%; Rab9 promoter act: -5%; FLuc counter: 1%

What do the screens show for `Cc1ccc(/C(C#N)=C\c2ccc(N3CCOCC3)o2)cc1`?
NPC1 prom act: 4µM*; ELG1 genotoxic: 18µM*; SMN2 splice up: 13µM*; Rab9 promoter act: 3.2µM*; FLuc counter: 24µM*; Luc counter: -1%

Results for O=C(Nc1ccc2oc(-c3ccccc3)nc2c1)c1ccc2c(c1)OCCO2 ?
NPC1 prom act: 0%; ELG1 genotoxic: -11%; SMN2 splice up: -46%; Rab9 promoter act: 18%; FLuc counter: 5.4µM*; Luc counter: 0%

What do the screens show for `CCOC(=O)N/N=C\c1ccc(OC(=O)c2ccc3c(c2)OCO3)cc1`?
NPC1 prom act: 12%; ELG1 genotoxic: 10%; SMN2 splice up: -4%; Rab9 promoter act: 21%; FLuc counter: 15µM*; Luc counter: -9%

How did COc1ccc(-c2cc(=O)c3c(O)cc(O)cc3o2)cc1 do in these assays?
NPC1 prom act: inconclusive; ELG1 genotoxic: inconclusive; SMN2 splice up: inconclusive; Rab9 promoter act: 3.2µM*; FLuc counter: 1.9µM*; Luc counter: -3%

Results for CC(C)NC(=O)C1CCN(C2CCN(C(=O)c3scc4c3CCCC4)CC2)CC1 ?
NPC1 prom act: -1%; ELG1 genotoxic: -7%; Rab9 promoter act: -4%; FLuc counter: -1%

How did Cc1ccc(-c2nc3ccccc3o2)cc1NC(=O)c1cccc2c(Cl)cccc12 do in these assays?
SMN2 splice up: 4%; FLuc counter: -11%

How did Cc1ccc(NC(=O)COC(=O)C2CCN(c3ccc(C(F)(F)F)cn3)CC2)cc1 do in these assays?
NPC1 prom act: 0%; ELG1 genotoxic: 3%; Rab9 promoter act: 2%; FLuc counter: -7%

Results for CCOC(=O)c1ccc(NC(=O)Cn2nc3c4ccccc4n(Cc4cccc(F)c4)cc-3c2=O)cc1 ?
FLuc counter: 0%

Results for CC1=C2[C@@H]([C@H](C)CC[C@H]2/C=C(\C)C(=O)O)[C@H](O)C1 ?
SMN2 splice up: 1%

How did Cc1ccc(NC(=O)c2cc3nc(C)cc(C)n3n2)cc1 do in these assays?
NPC1 prom act: 0.63µM*; ELG1 genotoxic: 1.5µM*; SMN2 splice up: 11µM*; Rab9 promoter act: 0.89µM*; FLuc counter: 4.8µM*; Luc counter: -4%

How did O=C(Nc1ccc(S(=O)(=O)Nc2ncccn2)cc1)c1ccccc1NS(=O)(=O)c1ccc(F)cc1 do in these assays?
NPC1 prom act: -10%; ELG1 genotoxic: 0%; SMN2 splice up: -7%; Rab9 promoter act: -5%; FLuc counter: inconclusive; Luc counter: 2%

Results for CCOc1ccc(OCc2ccc(C(=O)O)o2)cc1 ?
NPC1 prom act: inconclusive; ELG1 genotoxic: inconclusive; SMN2 splice up: 0.89µM*; Rab9 promoter act: 0.28µM*; FLuc counter: 3.4µM*; Luc counter: -1%

How did COc1ccc(CNC(=O)c2ccc(-c3ccccc3)cc2)cc1 do in these assays?
NPC1 prom act: inconclusive; ELG1 genotoxic: inconclusive; SMN2 splice up: 2%; Rab9 promoter act: inconclusive; FLuc counter: inconclusive; Luc counter: -4%

Compound activity (PubChem BioAssay)
